Out of some 47,000 compounds screened, about 200 (0.43%) were called active. Roughly 1% stayed inconclusive and do not appear here.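 The calls were made as follows: active = inhibition of aggregate fluorescence above about 70%, also judged a hit by eye on the cell image (limit read from the data, passing the limit was not always enough); inconclusive = no rule stated for this call; inactive = not judged a hit on image review.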 The entries come from a sample that favours actives as a whole.
assay: removal of polyQ htt aggregates in HeLa – imaging, HeLa Exon1htt(103Q)mCFP, confocal imaging, primary screen (AID 853); details: aggregate imaging, at 1.5 µM; fraction fluorescence in grains: measured here: aggregate grain fluorescence fraction, stronger effect = lower value; inhibition: stronger effect = higher value, zero = plate's median compound well;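 also: cells exposed to compound for three days before fixation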

Structure (SMILES)	fraction fluorescence in grains	inhibition
O=C(Oc1cccnc1)c1cc2ccccc2oc1=O	21	-5.6% (inactive)
COc1ccccc1-c1nnc(SCC(=O)Nc2cc(C)on2)o1	16.4	15.8% (inactive)
Oc1c(C(c2cccs2)N2CCN(c3ccc(F)cc3)CC2)sc2ncnn12 (stereo not given)	72.5	-45.9% (inactive)
CCn1c(O)c2ccc(C(=O)N=NC(=O)c3cccnc3)cc2c1O	37.7	-25.3% (inactive)
Cc1cc(C)c2c(-n3cccc3)c(NC(=O)OCc3ccccc3)sc2n1	37.4	-74.7% (inactive)
CCc1c(O)cc2n(c1=O)-c1ccccc1C2(C)C	27.7	-37.8% (inactive)
Cc1cccc2c(=O)n3c(nc12)CCCCC3	18.2	11% (inactive)
COC(=O)C1C(=O)NCC1c1ccc(OC)cc1 (stereo not given)	12	35.5% (inactive)
O=S(=O)(/C=C/c1ccccc1)NCCc1ccccn1	31.8	7.7% (inactive)
Cc1nnc(SCC(=O)NCCOc2ccc(Cl)cc2)n1-c1ccccc1	36.3	2.1% (inactive)
Cc1c(CN2CCC(C)CC2)c(=O)n(-c2ccccc2)n1C	56.1	-32.3% (inactive)
Cc1nc(NC2=NC(C(=O)Nc3ccc(Cl)cc3)CC(=O)N2)nc2ccccc12 (stereo not given)	22.8	22.1% (inactive)
C=CCn1c(CSc2nc3ccccc3s2)nnc1SCC(=O)NCc1ccco1	28.7	26.8% (inactive)
CNc1nc(SC)nc(N(C#N)CC(=O)OC)n1	30.5	-71% (inactive)
Cc1ccc(-n2ccc(=O)c(C(=O)O)n2)cc1	23.5	0.4% (inactive)
Fc1cnc(N2CCOCC2)nc1NCc1ccccc1	12.4	35.6% (inactive)
COc1nc(NC2CCCCC2)nc(N2CCCCCC2)n1	7.28	62.7% (inactive)
Cc1ccc(-c2nn(-c3ccccc3)cc2/C=N/NC(=O)c2ccc3c(c2)OCO3)cc1	34	-12.7% (inactive)
CCCCCN1CC(O)=C(c2nc(-c3ccc(Cl)cc3)cs2)C1=N	36.3	8.6% (inactive)
O=C(NCCSCc1ccccc1)c1ccc(Cl)c(S(=O)(=O)N2CCOCC2)c1	25.6	-28.1% (inactive)

Structure (SMILES)	fraction fluorescence in grains	inhibition
CCS(=O)(=O)N1CCN(C(=O)c2cccs2)CC1	32.5	27.2% (inactive)
O=C(NCCCNCc1ccccc1)c1ccc(/C=N/O)nc1	39.1	3.6% (inactive)
Cc1ccccc1NC(=O)c1ccccc1NS(=O)(=O)c1cccc2cccnc12	11.2	46.2% (inactive)
Cn1c(SCC(=O)N2CCOCC2)nnc1-c1ccc(NC(=O)c2ccccc2F)cc1	22.6	-25.1% (inactive)
CC12c3ccccc3C(c3ccccc31)C1C(=O)N(Cc3cccnc3)C(=O)C12 (stereo not given)	12	60.9% (inactive)
COc1ccc(NC(=O)CCN2CCCC2)c(OC)c1	11.3	35.7% (inactive)
COc1cc(C2CC(=O)c3cnc(NC(C)=O)nc3C2)cc(OC)c1OC (stereo not given)	28.1	-57.9% (inactive)
C#CCSc1nnc(-c2sc3ccccc3c2Cl)o1	52.1	-34.1% (inactive)
ONC(=Nc1ccc(Cl)cc1)c1ccccc1Cl	37.5	2.4% (inactive)
CCOC(=O)c1c(NC(=O)CSc2nnc(CNc3ccc(C)cc3C)o2)sc(C)c1C	20	0.1% (inactive)
Cc1ccc(CCN2CC(C(=O)O)CC2=O)cc1 (stereo not given)	14.7	30.2% (inactive)
Cn1sc(NC(=O)c2ccccc2)nc1=O	24.3	-16.8% (inactive)
COC(=O)c1nc2ccccc2s1	22.8	-27.8% (inactive)
N=c1c2c(-c3ccccc3)c(-c3ccccc3)oc2ncn1Cc1ccco1	39.1	-27.2% (inactive)
COc1ccc(-n2c(SCC(=O)NCc3cccs3)nnc2-c2ccoc2C)cc1	22.6	33.8% (inactive)
CCC(C)(C)n1nnnc1CN1CCN(c2nc3ccc(C)cc3cc2C#N)CC1	29	23.1% (inactive)
O=C(O)c1ccc(NS(=O)(=O)c2cccc3nsnc23)cc1	5.36	70.5% (active)
CCCc1cc(=O)[nH]c(SCC(=O)OCc2ccccc2)n1	59.2	-54.1% (inactive)
Cc1ccc(S(=O)(=O)N2CC(=O)Nc3ccccc32)cc1C	33.9	11.1% (inactive)
COc1cccc(N(CC(=O)NCCSc2ccccn2)S(C)(=O)=O)c1	32.4	-38.8% (inactive)

Reference: PubChem BioAssay AID853 (Columbia University Molecular Screening Center, 2007)
